From PubChem BioAssay AID651640 (Broad Institute, 2012)
“And” between values parts separate entries of the source, which are not always exact repeats. Equal values may be shown once. In all, about 350,000 compounds went through this assay and about 6,000 (1.7%) were called active. Another 5% or so got no clear call; they are omitted. Cut-off read from the data, not from the text of the source: active = CPE inhibition above about 20% (passing the limit was not always enough); inconclusive = no clear call, values can overlap the other calls; tested in BHK-21 cells. Only a selection was taken, and actives are over-represented in it overall. More than one record can exist for a structure, and the calls need not agree.

Test: protection of cells from dengue 2 killing – plate reader, single concentration, primary screen (AID 651640);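 note: 0% = median of neutral control wells and 100% = median of positive control wells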
Conditions: DENV2-infected cells, cytopathic effect rescue, at 9.99 µM, stronger effect = higher value
For Cc1ccc(S(=O)(=O)Nc2ccc3c(c2)C(=O)N([C@@H](C)CO)C[C@H](C)[C@@H](CN(C)Cc2ccc4c(c2)OCO4)O3)cc1, the CPE inhibition was 21.2% (active). For c1ccc(-c2ccc(C3[C@@H]4CN(Cc5cccnc5)C[C@H]3N4)cc2)cc1 (some centres not stated), the CPE inhibition was -24.3% (inactive). In the case of C[C@@H]1CCCCO[C@@H](CN(C)C(=O)CCCN(C)C)[C@@H](C)CN([C@H](C)CO)C(=O)c2cc(NC(=O)Nc3ccc(F)cc3)ccc2O1, the CPE inhibition is reported as 26.3% (active). In the case of CCOC(=O)[C@]12CCC=C1N(Cc1ccccc1)C(=O)[C@H](CC(=O)N1CCCC1)C2, the CPE inhibition is reported as 29.8% (active). With N#Cc1ccc(-c2ccc(C3[C@H]4CNC[C@@H]3N4S(=O)(=O)c3ccccc3F)cc2)cc1 (some centres not stated) the CPE inhibition was 6.8% (inactive). For COc1ccc(C2CC(c3cccs3)=NN2C(=O)CSc2nncs2)cc1OC (configuration not stated), the CPE inhibition was 6.81% (inactive). With COc1ccc(NC(=O)N(C)C[C@@H]2OCCCC[C@H](C)Oc3ccc(NC(=O)c4ccccc4)cc3C(=O)N([C@H](C)CO)C[C@H]2C)cc1 the CPE inhibition was -12.7% (inactive). With O=C(NC1CCCCC1)C1CC(=O)N(CCc2ccccc2)C1 (configuration not stated) the CPE inhibition was -1.18% (inactive). For Cc1noc(C)c1S(=O)(=O)Nc1ccc2c(c1)C(=O)N([C@@H](C)CO)C[C@@H](C)[C@H](CN(C)Cc1ccc(-c3ccccc3)cc1)O2, the CPE inhibition was 35.7% (active). For Cc1ccc(S(=O)(=O)Nc2ccc3c(c2)C(=O)N([C@@H](C)CO)C[C@@H](C)[C@H](CN(C)Cc2ccncc2)O3)cc1, the CPE inhibition was 35.3% (active). In the case of CCC(=O)N(C)C[C@H]1Oc2cc(C#CCOC)ccc2S(=O)(=O)N([C@H](C)CO)C[C@H]1C, the CPE inhibition is reported as 77.3% (active). With COc1cc2c(cc1OC)C(c1cccc([N+](=O)[O-])c1)=NCC2 the CPE inhibition was 3% (inactive). With COc1ccc(NC(=O)C2(C)Cc3c(-c4cccc(NC(C)=O)c4)ccnc3O2)cc1 (configuration not stated) the CPE inhibition was -2.95% (inactive). For CCS(=O)(=O)N1CC2(CN(C(=O)c3ccc(F)cc3)[C@H](CO)c3c2c2ccc(OC)cc2n3C)C1, the CPE inhibition was 21.9% (active). For C[C@H]1CN([C@@H](C)CO)C(=O)Cc2cc(NC(=O)CCCCCC(=O)Nc3ccccc3N)ccc2O[C@H]1CN(C)C(=O)Nc1ccc(F)cc1, the CPE inhibition was 6.87% (inactive). With C[C@@H]1CN([C@@H](C)CO)C(=O)c2cc(C#Cc3ccncc3)cnc2O[C@@H]1CN(C)C(=O)CN(C)C the CPE inhibition was -5.91% (inactive). For OC[C@H]1[C@@H](c2ccc(C#Cc3ccccc3F)cc2)[C@H]2CN(CC3CCOCC3)CCCCN21, the CPE inhibition was -16.8% (inactive). In the case of C[C@@H]1CCCCO[C@@H](CN(C)C(=O)Cc2ccccc2)[C@@H](C)CN([C@@H](C)CO)C(=O)c2cc(NC(=O)c3ccccc3)ccc2O1, the CPE inhibition is reported as -1.37% (inactive). In the case of O=C(C[C@@H]1C[C@@H]2c3cc(NS(=O)(=O)c4ccccc4)ccc3O[C@@H]2[C@@H](CO)O1)NC1CCCCC1, the CPE inhibition is reported as 9.22% (inactive). In the case of CCCNC(=O)N1[C@@H](C#N)[C@H](c2ccc(-c3ccc(C(=O)N(C)C)cc3)cc2)[C@@H]1CO, the CPE inhibition is reported as -5.96% (inactive). With C[C@@H]1CN([C@@H](C)CO)C(=O)c2cc(NC(=O)Nc3ccc(C(F)(F)F)cc3)ccc2O[C@@H](C)CCCCO[C@@H]1CN(C)C(=O)Nc1cccc2ccccc12 the CPE inhibition was -5.51% (inactive). For Cc1noc(C)c1NC(=O)Nc1ccc2c(c1)C(=O)N([C@H](C)CO)C[C@H](C)[C@@H](CN(C)S(=O)(=O)c1cn(C)cn1)O2, the CPE inhibition was 8.16% (inactive) and 22.2% (active). For C[C@@H]1CN([C@H](C)CO)C(=O)c2cc(NC(=O)CCCCCC(=O)Nc3ccccc3N)ccc2O[C@@H]1CN(C)Cc1ccncc1, the CPE inhibition was -1.11% (inactive). With COc1ccc(S(=O)(=O)N(C)C[C@H]2OCCCC[C@H](C)Oc3ccc(NC(=O)Nc4ccc5c(c4)OCO5)cc3C(=O)N([C@@H](C)CO)C[C@@H]2C)cc1 the CPE inhibition was -7.54% (inactive). For CCNc1ccc(C(=O)OCC(=O)N2c3ccccc3NC(=O)C2(C)C)cc1[N+](=O)[O-], the CPE inhibition was -0.27% (inactive). With O=C(NCc1ccccc1)C1CCN(C(=O)Cc2ccccc2)CC1 the CPE inhibition was -10.5% (inactive). For O=C(NC[C@@H]1[C@H](c2ccccc2)[C@H](CO)N1CC1CCCC1)c1cccnc1, the CPE inhibition was 54.5% (active). In the case of CC(=O)N1[C@H](CN(C)S(=O)(=O)c2ccccc2)[C@H](c2ccccc2)[C@@H]1CO, the CPE inhibition is reported as 15.4% (inactive). With C[C@@H]1CN([C@H](C)CO)C(=O)Cc2cc(NC(=O)c3ccncc3)ccc2O[C@H]1CN(C)S(=O)(=O)c1cccs1 the CPE inhibition was 19.1% (inactive). For COc1ccccc1NC(=O)N(C)C[C@H]1Oc2cc(Br)ccc2S(=O)(=O)N([C@H](C)CO)C[C@@H]1C, the CPE inhibition was 10.7% (inactive) and 3.12% (inactive). For C[C@H](O)C#Cc1cnc2c(c1)C(=O)N([C@H](C)CO)C[C@@H](C)[C@@H](CN(C)C(=O)Nc1ccc(C(F)(F)F)cc1)O2, the CPE inhibition was -2.9% (inactive). With C[C@@H](NC(=O)C[C@@H]1C=C[C@@H](NC(=O)CN2CCOCC2)[C@H](CO)O1)c1ccccc1 the CPE inhibition was -6.9% (inactive). In the case of CO[C@@H](CN(C)C(=O)c1ccc2c(c1)OCO2)[C@@H](C)CN([C@H](C)CO)S(=O)(=O)c1ccccc1, the CPE inhibition is reported as -3.46% (inactive). In the case of COCC(=O)N1CCCCN2[C@H](CO)[C@H](c3ccc(-c4ccc(OC)cc4)cc3)[C@H]2C1, the CPE inhibition is reported as -1.33% (inactive). In the case of CCC(=O)N(C)C[C@H]1Oc2ncc(C#C[C@@H](C)O)cc2C(=O)N([C@@H](C)CO)C[C@H]1C, the CPE inhibition is reported as 9.17% (inactive). With O=C(Cc1cccnc1)N[C@H]1CC[C@H](CCn2cc(-c3ccccc3F)nn2)O[C@H]1CO the CPE inhibition was 20% (active). With C[C@H](CO)N1C[C@H](C)[C@@H](CN(C)Cc2ccc(C(F)(F)F)cc2)Oc2ccc(NC(=O)Cn3cnnn3)cc2CC1=O the CPE inhibition was 7.25% (inactive). In the case of COc1ccccc1-c1cn(CC[C@@H]2CC[C@H](NC(=O)c3ccccc3F)[C@H](CO)O2)nn1, the CPE inhibition is reported as 4.94% (inactive). For C[C@H](CO)N1C[C@H](C)[C@@H](CN(C)Cc2ccc(C(F)(F)F)cc2)Oc2c(NC(=O)NC3CCCCC3)cccc2C1=O, the CPE inhibition was 37.7% (active). With C[C@H](CO)N1C[C@H](C)[C@@H](CN(C)Cc2ccc(C(=O)O)cc2)OCCCC[C@H](C)Oc2ccc(NC(=O)c3ccccc3)cc2C1=O the CPE inhibition was -2.18% (inactive). In the case of C[C@@H]1CN([C@H](C)CO)C(=O)c2cccc(NC(=O)c3ccncc3)c2O[C@@H]1CN(C)S(=O)(=O)c1cn(C)cn1, the CPE inhibition is reported as 15% (inactive). In the case of C[C@@H]1CN([C@H](C)CO)C(=O)c2cccc(NS(=O)(=O)c3ccccc3)c2O[C@@H]1CN(C)Cc1ccc(C(=O)O)cc1, the CPE inhibition is reported as -6.23% (inactive). With C[C@@H]1CN([C@@H](C)CO)C(=O)c2cccc(NS(=O)(=O)c3ccc(Cl)cc3)c2O[C@@H]1CN(C)Cc1ccccc1 the CPE inhibition was 10.9% (inactive). In the case of COCc1cn(CC[C@@H]2CC[C@@H](NC(=O)Cc3cccnc3)[C@@H](CO)O2)nn1, the CPE inhibition is reported as -4.68% (inactive). With C[C@H](NC(=O)C[C@@H]1C[C@@H]2c3cc(NS(=O)(=O)c4ccc(F)cc4)ccc3O[C@@H]2[C@@H](CO)O1)c1ccccc1 the CPE inhibition was 2.95% (inactive). In the case of CO[C@H]1CN(C)C(=O)c2ccc(NC(=O)Nc3ccc(Cl)cc3)cc2OC[C@H](C)N(C(=O)Nc2c(C)noc2C)C[C@@H]1C, the CPE inhibition is reported as 1.51% (inactive). In the case of Cc1noc(C)c1S(=O)(=O)N(C)C[C@@H]1OCCCC[C@H](C)Oc2ccc(NC(=O)CCC(F)(F)F)cc2C(=O)N([C@H](C)CO)C[C@H]1C, the CPE inhibition is reported as 18.7% (inactive). With CN1c2ccc(-c3ccc(C#N)cc3)cc2[C@@H]2[C@@H](CCN2S(=O)(=O)c2cccc(F)c2)[C@@H]1CO the CPE inhibition was 2.27% (inactive). For COc1ccc(CN(C)C[C@@H]2Oc3ccc(NC(=O)Nc4ccc(F)cc4)cc3CC(=O)N([C@@H](C)CO)C[C@H]2C)cc1, the CPE inhibition was 2.99% (inactive). In the case of CCCC(=O)Nc1ccc2c(c1)OC[C@H](C)N(C(=O)CC)C[C@H](C)[C@@H](OC)CN(C)C2=O, the CPE inhibition is reported as 25.3% (active). In the case of C[C@@H]1CCCCO[C@H](CN(C)C(=O)Nc2cccc3ccccc23)[C@@H](C)CN([C@@H](C)CO)C(=O)c2cc(NC(=O)Nc3ccc(F)cc3)ccc2O1, the CPE inhibition is reported as 32.7% (active). With CO[C@H]1CN(C)C(=O)c2ccc(NC(=O)c3nc4ccccc4s3)cc2OC[C@@H](C)N(Cc2cncnc2)C[C@H]1C the CPE inhibition was -2.74% (inactive). With COC(=O)CCCCCN1C(=O)NC(c2ccc(-c3ccccc3)cc2)C(C(=O)OCc2ccccc2)=C1C (configuration not stated) the CPE inhibition was -1.13% (inactive). For O=C(Cc1cccnc1)N1CC(=O)N2[C@@H](CO)[C@@H](c3ccc(C#CC4CCCCC4)cc3)[C@@H]2C1, the CPE inhibition was 6.08% (inactive). For C[C@@H]1CN([C@H](C)CO)C(=O)c2cccc(NC(=O)Nc3ccc4c(c3)OCO4)c2O[C@H]1CN(C)S(=O)(=O)c1ccccc1, the CPE inhibition was -7.78% (inactive). With COc1ccc2c3c([nH]c2c1)[C@@H](CO)N(C(=O)C1CC1)CC31CCN(Cc2nccs2)CC1 the CPE inhibition was 25.2% (active). In the case of CC=Cc1ccc2n(c1=O)C[C@@H]1[C@@H](CO)[C@H](C(=O)NC3CCCC3)[C@H]2N1C(=O)c1cnccn1 (mixture of isomers), the CPE inhibition is reported as 2.52% (inactive). For COC(=O)C[C@H]1CC[C@H]2[C@@H](COc3ccc(NC(=O)C4CC4)cc3C(=O)N2C)O1, the CPE inhibition was -4.57% (inactive). With CCCC(=O)Nc1ccc2c(c1)OC[C@H](C)N(C(=O)C1CCCC1)C[C@@H](C)[C@H](OC)CN(C)C2=O the CPE inhibition was -8.69% (inactive). With CCNC[C@@H]1[C@@H](c2ccccc2)[C@@H](CO)N1C(=O)Cc1ccccn1 the CPE inhibition was -0.972% (inactive). In the case of O=C(CSc1ncnc2sccc12)N1CCN(C(=O)c2cccs2)CC1, the CPE inhibition is reported as 2.68% (inactive). In the case of COc1ccc2c3c([nH]c2c1)[C@H](CO)N(Cc1cccc(F)c1)CC31CCN(CC2CC2)CC1, the CPE inhibition is reported as -32.6% (inactive).
